# 12-LOX inh – Primary qHTS assay for inhibitors of human arachidonate 12S-lipoxygenase (ALOX12): Round 2 | purified 12hLO, xylenol orange hydroperoxide absorbance | 1.1% of 580,000 active | Potency, µM (series often up to 108 µM), inactives show top-dose activity change, negative = inhibition, hits mostly inhibitors | AID 1671190, 2021 | Polyunsaturated fatty acid lipoxygenase ALOX12 (Homo sapiens), P18054
#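 Purified human 12hLO at 150 nM in 25 mM Hepes, 0.01% Triton X-100, pH 7.0, preincubated 15 min at room temperature with compound. Reaction started with 40 uM arachidonic acid, 30 min at room temperature. Hydroperoxide measured by Fe-xylenol orange, 573/405 nm absorbance ratio.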
# Gal4-VP16 FLuc – VP16 counterscreen qHTS for inhibitors of ROR gamma transcriptional activity. Drosophila S2 Gal4-VP16 UAS-luciferase, luminescence, 20 h. Potency, µM (titrated, usually from 53.6 µM), for inactives: at the top dose activity, negative = inhibition, usual class: inhibitors. 3.5% of 310,000 active. AID 2546, 2010;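 further: Gal4-VP16 expression switched on by copper sulfate through the metallothionein promoter; nearly all actives have a fitted effect of over 50% in size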
# TDP1 cell noCPT – qHTS for Inhibitors of human tyrosyl-DNA phosphodiesterase 1 (TDP1): qHTS in cells in absence of CPT; 15% of 420,000 active; Potency, µM (highest dose often 46.2 µM), inactives show at the highest dose activity change, negative = growth inhibition, most hits filed as inhibitors; AID 686978, 2013; DT40 Tdp1-/- hTDP1 cells, no CPT, ATP luminescence, 48 h; further: nearly all actives have a fitted effect of over 55% in size
#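 A cellular qHTS used chicken DT40 cells lacking endogenous Tdp1 but carrying stably transfected human TDP1. Compounds were applied without camptothecin, and cell growth kinetics were judged by ATP-dependent luminescence after ≥48 hr.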
# DT40 TDP1 CPT – qHTS for Inhibitors of human tyrosyl-DNA phosphodiesterase 1 (TDP1): qHTS in cells in presence of CPT. Potency, µM (highest dose often 46.2 µM), for inactives: at the highest dose activity change, negative = growth inhibition, hits mostly inhibitors. 12% of 420,000 active. chicken DT40 Tdp1-/-;hTDP1 cells + 20 nM CPT, ATP luminescence, 48 h. AID 686979, 2013; further: nearly all actives have a fitted effect of over 55% in size
#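 Cell growth measured by CellTiter-Glo luminescence after a minimum 48 h, 37 C compound exposure with 20 nM CPT in Tdp1-knockout DT40 cells stably expressing hTDP1, seeded 400/well; qHTS titration format.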
# RORg inh – qHTS for inhibitors of ROR gamma transcriptional activity; 5.4% of 310,000 active; Potency, µM (doses to about 53.6 µM), for the others: at the top dose activity change, negative = inhibition, usual class: inhibitors; AID 2551, 2010; Nuclear receptor ROR-gamma (Mus musculus), P51450; Drosophila S2 Gal4-RORgamma UAS-luciferase reporter, 20 h; further: nearly all actives have a fitted effect of over 60% in size
# Target sequence (P51450 whole entry, looked up, the tested form may be a part): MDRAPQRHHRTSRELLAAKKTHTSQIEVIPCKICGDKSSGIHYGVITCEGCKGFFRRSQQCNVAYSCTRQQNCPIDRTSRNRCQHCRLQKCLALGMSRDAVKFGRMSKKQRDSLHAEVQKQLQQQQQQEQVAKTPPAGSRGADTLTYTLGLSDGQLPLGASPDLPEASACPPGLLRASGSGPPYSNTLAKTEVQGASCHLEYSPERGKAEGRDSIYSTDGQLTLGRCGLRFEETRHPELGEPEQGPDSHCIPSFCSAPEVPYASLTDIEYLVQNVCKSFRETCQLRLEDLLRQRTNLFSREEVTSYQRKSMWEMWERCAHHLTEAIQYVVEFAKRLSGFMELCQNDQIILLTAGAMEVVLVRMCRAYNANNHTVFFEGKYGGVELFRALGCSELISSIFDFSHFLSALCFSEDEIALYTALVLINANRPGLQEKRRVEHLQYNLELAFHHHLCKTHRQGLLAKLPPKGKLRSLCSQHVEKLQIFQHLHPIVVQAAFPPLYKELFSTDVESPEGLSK
#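 A Gal4/UAS one-hybrid system in insect cells: metallothionein-promoter Gal4–ROR gamma fusion plus Photinus luciferase reporter. Copper sulfate 700 uM final, 20 hr ambient incubation, luminescent detection after 10 min with reagent.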
# ELG1 repair inh – qHTS screen for small molecules that inhibit ELG1-dependent DNA repair in human embryonic kidney (HEK293T) cells expressing luciferase-tagged ELG1 | AID 504467, 2011 | HEK293T ELG1-luciferase reporter, luminescence, 16 h; DNA damage induced by 5-fluorouridine | 2.3% of 330,000 active | Potency, µM (highest dose often 46.1 µM), for the others: top-dose activity change, negative = inhibition, actives largely listed as inhibitors; further: nearly all actives have a fitted effect of over 55% in size
#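 Luminescence from the luciferase reporter, measured 30 min after ONE-Glo reagent at room temperature, was the read-out. Beforehand, 2,000 cells per well were exposed for 16 hr at 37 °C to 5-fluorouridine together with compound or vehicle.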
# * = called active by the depositor; u = inconclusive; x = not tested or not shown; [ ] = remark or other dose. A selection: hits, their analogues and other compounds. The true share with any hit is near 15%. The call rests on the fitted dose curve; in most records, active means well fitted curve in the direction sought with a large enough effect; inconclusive means small, poorly fitted or top-dose-only effect, or another doubt; inactive means no such curve, though single readings can be large; an effect the other way counts as inactive or inconclusive. On the % scale 0 is the no-effect control and ±100 the full control effect; potency means the concentration at half of the fitted maximal effect.
SMILES,12-LOX inh,Gal4-VP16 FLuc,TDP1 cell noCPT,DT40 TDP1 CPT,RORg inh,ELG1 repair inh
COc1ccc(OC)c(C(=O)Cn2c3[n+](c4ccc(C(F)(F)F)cc42)CCCCC3)c1,-5%,-1%,5.8µM*,5.2µM*,u,u
CN(C)c1cc(C(=O)NC(C2CC2)C2CC2)ccn1,13%,x,x,x,x,x
CN(C)CCC(=O)N1Cc2ccccc2CC2(CCCCN2Cc2cccnc2)C1 (stereo not given),6%[6.33 µM],x,x,x,x,x
CC(C)Cc1ccc(S(=O)(=O)NCc2nc3cccnc3n2Cc2ccccc2)cc1,2%,x,18µM*,u,x,x
O=C(c1cccc([N+](=O)[O-])c1)N1CCN(c2ccc(N3CCOCC3)nn2)CC1,7%,x,-4%,6%,x,7%
CNC(=S)NCCc1ccc(OC)c(OC)c1,-19%,-4%,6%,-5%,-21%,19%
CCCc1nnc2sc(-c3ccc4ccccc4n3)nn12,0%,x,x,x,x,x
CCNc1nc(NC(C)C)nc(OCCNS(=O)(=O)c2cc(C)ccc2C)n1,-12%,-6%,u,-18%,2%,21µM*
CC(C)c1ccc(NC(=S)NC2CCSc3ccccc32)cc1 (stereo not given),35µM*,x,x,x,x,x
O=C(NCC1Cc2cc(F)cc(-c3cnccn3)c2O1)c1cccc(-c2ccccc2F)c1 (stereo not given),3%,x,23µM*,12µM*,x,x
Cc1cccc(C2c3[nH]c4ccccc4c3CCN2Cc2cccn2-c2ncccn2)c1 (stereo not given),4%,u,23µM*,u,u,u
CCOC(=O)Nc1ccc(NS(=O)(=O)c2ccc(F)cc2C)cc1,25µM*,x,x,x,x,x
CCCNC(=O)N1CCC2(CCCCO2)CC1,48%,x,x,x,x,x
Cc1nc(-c2c3n(c(=O)n(Cc4ccc(OC(F)(F)F)cc4)c2=O)CCCC3)no1,37%,x,x,x,x,x
NS(=O)(=O)c1ccc(CCNC(=O)c2ccc(Cn3c(=O)[nH]c4ccccc4c3=O)cc2)cc1,u,-8%,0%,0%,-17%,3%
CC(C(=O)N(C)Cc1ccccc1)S(=O)(=O)Cc1cccc(Cl)c1 (stereo not given),15%,x,x,x,x,x
CC(=O)c1c(C)[nH]c(C(=O)OCC(=O)N2CCN(S(=O)(=O)c3ccc(C)cc3C)CC2)c1C,0%,1%,u,u,23%,18µM*
O=C(CCC(=O)Nc1cc(C(F)(F)F)ccc1Cl)N/N=C\c1cc([N+](=O)[O-])ccc1O,85%,8.9µM*,8.2µM*,10µM*,2.5µM*,u
OCc1ccccc1N=c1ssnc1Cl,x,-5%,x,x,0%,0%
Nc1ncc(-c2nnnn2-c2ccc(Cl)cc2)c(-c2ccc(Cl)cc2)n1,0%,-15%,5.8µM*,4.6µM*,u,-21%
COc1ccccc1-c1cnc(C(O)c2ccc(Cl)c(Cl)c2)[nH]1 (stereo not given),-18%,x,16µM*,u,x,x
COC(=O)c1ccccc1NC(=O)NC1CC1,-8%,-5%,2%,1%,4%,10%
Cc1ccc(/C=N/NC(=O)Cc2ccc(Cl)cc2)c(O)c1,-2%,0.56µM*,21µM*,16µM*,0.22µM*,-26%
Cn1nc(C(=O)NCc2ccccc2)c2c1-c1ccccc1SC2,34%,x,u,u,x,x
CCN(CCCNC(=O)C1CCCN(S(=O)(=O)CC)C1)c1cccc(C)c1 (stereo not given),389%,-8%,15µM*,23µM*,28%,-6%
SMILES,12-LOX inh,Gal4-VP16 FLuc,TDP1 cell noCPT,DT40 TDP1 CPT,RORg inh,ELG1 repair inh
CCOc1ccccc1C(=O)NC1CCN(CC(=O)Nc2cc(OC)ccc2OC)CC1,21%,-23%,16µM*,21µM*,1%,u
COc1ccccc1/C=C/C=N/NC(=O)c1cccs1,204%,u,6.5µM*,21µM*,7.9µM*,u
COc1ccc(OC2CCN(S(=O)(=O)c3ccc(OC)cc3)CC2)cc1,13%,-3%,u,u,u,15µM*
Cc1ccc(S(=O)(=O)NCc2ccncc2)cc1C,1%,4µM*,1.3µM*,2.9µM*,11µM*,19%
CCOC(=O)c1c(NC(=S)NCCc2ccccc2)sc2c1CC(C(C)C)OC2 (stereo not given),u,1.3µM*,u,u,2.5µM*,u
CCNC(=O)Cc1ccc(S(=O)(=O)N2CCOCC2)s1,-2%,x,8%,9%,x,1%
Nc1c(Cl)cc(C23CC4CC(CC(C4)C2)C3)cc1Cl,5%,x,x,x,x,x
COc1ccccc1NS(=O)(=O)c1ccc(C(=O)N2CCCCCC2)cc1,-14%,x,13µM*,18µM*,x,u
COc1ccc(C2(C(=O)N(C)Cc3cccc(OC(F)(F)F)c3)CCOCC2)cc1,-7%[6.33 µM],x,x,x,x,x
O=C(CSc1nnc(-c2ccccc2)n1Cc1ccccc1)NNC(=O)c1ccccc1O,-14%,-12%,26µM*,16µM*,7%,u
Cc1nc(NCc2ccc3nsnc3c2)sc1-c1ccn(C)n1,-6%,x,u,u,x,x
COc1ccc(C(=O)NC(=S)N(C)C2CCCCC2)cc1,u,4µM*,u,u,2µM*,u
